Tests used:
Conditions in all cases: concentration: 1 μM,replicates: in singlicate; n = 1
WNK1 = tested on: WNK1
WNK2 = tested on: WNK2
WNK3 = tested on: WNK3
WNK4 = tested on: WNK4
YANK1 = tested on: T1, YANK1
T1 construct: gene STK32A

YANK2 = tested on: T2, YANK2
T2 construct: gene STK32B

YANK3 = tested on: T3, YANK3
T3 construct: gene STK32C

YES = tested on: T4, YES
T4 construct: gene YES1

YSK1 = tested on: T5, YSK1
T5 construct: gene STK25

YSK4 = tested on: T6, YSK4
T6 construct: gene MAP3K19
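Note: KINOMEscan kinase panel screen.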

Structure (SMILES) | %Inh (WNK1) [%] | %Inh (WNK2) [%] | %Inh (WNK3) [%] | %Inh (WNK4) [%] | %Inh (YANK1) [%] | %Inh (YANK2) [%] | %Inh (YANK3) [%] | %Inh (YES) [%] | %Inh (YSK1) [%] | %Inh (YSK4) [%]
CS(=O)(=O)Nc1ccc(-c2ccnc3[nH]ccc23)cc1 [GSK993273] | 13 | 14 | 9 | 0 | 12 | 0 | 20 | 8 | 51 | 96.5
CNC(=O)c1ccccc1Nc1nc(Nc2cccc(CS(C)(=O)=O)c2)ncc1C.O=CO [GSK1520489] | 9 | 79 | 65 | 29 | 44 | 0 | 0 | 99.8 | 45 | 99.8
CC(C(=O)NC1CCN(c2ccnc(Nc3ccc(F)cc3)n2)C1)c1ccc(Cl)cc1 (stereo not shown) [GSK1379713] | 1 | 0 | 73 | 0 | 0 | 0 | 0 | 0 | 0 | 0
Cc1ccc2c(-c3ccnc(Nc4ccc(C(F)(F)F)cc4)n3)cnn2n1 [GW819776] | 3 | 0 | 0 | 0 | 0 | 0 | 0 | 0 | 0 | 43
O=C(Nc1n[nH]c2cc(-c3ccco3)ccc12)C1CC1 [SB-737447] | 0 | 0 | 0 | 0 | 0 | 0 | 0 | 0 | 0 | 96.2
Nc1nccc(-c2ccc3c(N)n[nH]c3c2)n1 [GSK1034945] | 6 | 0 | 3 | 0 | 21 | 0 | 9 | 0 | 17 | 72
O=c1[nH]cc(-c2ccc(O)cc2)c2sc(-c3ccncc3)cc12 [GSK1033723] | 1 | 26 | 18 | 10 | 10 | 0 | 14 | 5 | 0 | 98.8
